Many of the other results were omitted from the sample, so hits are more common in it than they were.
p53null 32C tox: selectivity test: cytotoxicity in p53 null cells, permissive temperature | H1299-neo p53 null cells, ATP luminescence, 24 h, 32C | Potency, µM (series often up to 46.1 µM), inactives show at the top dose activity change, negative = cytotoxicity, actives largely listed as cytotoxic | 0.62% of 55,000 active;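 note: potency is the fitted concentration of half-maximal effect; 0% = DMSO only and -100% = full killing by 100 µM tamoxifen; nearly all actives have a fitted effect of over 55% in size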
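H1299-neo (p53-null) cells, 600/well, were pre-incubated overnight at 37C, then exposed to compounds at up to 46 uM for 24 hr at 32C. Viability was measured as ATP content by luminescence, and AC50 values came from Hill fits.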
p53null 39C tox: p53 null cell cytotoxicity, nonpermissive temperature | H1299 p53-null (neo) cells, 39C, ATPlite viability, 24 h | Potency, µM (top dose mostly 46.1 µM), for the others: top-dose activity, negative = cell killing, most hits filed as cytotoxic | 0.97% of 55,000 active | AID 904;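 note: potency is the fitted concentration of half-maximal effect; 0% = DMSO only and -100% = full killing by 100 µM tamoxifen; nearly all actives have a fitted effect of over 50% in size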
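Luminescent ATP signal reported cell survival after H1299 lines (neo, p53 null; or p53 A138V) received up to 46 uM compound and 24 hr incubation at 39C.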
SKOV3 invasion: inhibitors of ovarian cancer cell adhesion and invasion in omental model. AID 1963576. SKOV3ip1-GFP adhesion/invasion on 3D omental model, fluorescence. Potency, µM (series often up to 45.8 µM), without a hit: at the top dose activity change, negative = inhibition, hits mostly inhibitors. 0.1% of 46,000 active;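 note: potency is the fitted concentration of half-maximal effect; plate controls were DMSO wells for no effect and tomatine positive control wells for full effect; nearly all actives have a fitted effect of over 65% in size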
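qHTS, 4-pt dose (0.36-46 umol/L); SKOV3ip1-GFP, 1,200 cells/well, no FBS; primary omental fibroblast/mesothelial co-culture 48 h pre-grown; 2 h RT + 16 h 37 C; PBS wash, 4% PFA; GFP count 488/509 nm.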
FH mod: Identification of activators of human fumarate hydratase by quantitative high-throughput screening; 0.22% of 54,000 active; Potency, µM (titrated, usually from 79.9 µM), without a hit: top-dose activity change, negative = inhibition, hits mostly inhibitors; FH coupled MDH/diaphorase resazurin fluorescence, 15 min; note: potency is the fitted concentration of half-maximal effect; % is set by controls: 0 for no effect and ±100 for the full control effect; the screen sought activators but most active calls are inhibition curves; nearly all actives have a fitted effect of over 45% in size
Target sequence (P07954 whole entry, looked up): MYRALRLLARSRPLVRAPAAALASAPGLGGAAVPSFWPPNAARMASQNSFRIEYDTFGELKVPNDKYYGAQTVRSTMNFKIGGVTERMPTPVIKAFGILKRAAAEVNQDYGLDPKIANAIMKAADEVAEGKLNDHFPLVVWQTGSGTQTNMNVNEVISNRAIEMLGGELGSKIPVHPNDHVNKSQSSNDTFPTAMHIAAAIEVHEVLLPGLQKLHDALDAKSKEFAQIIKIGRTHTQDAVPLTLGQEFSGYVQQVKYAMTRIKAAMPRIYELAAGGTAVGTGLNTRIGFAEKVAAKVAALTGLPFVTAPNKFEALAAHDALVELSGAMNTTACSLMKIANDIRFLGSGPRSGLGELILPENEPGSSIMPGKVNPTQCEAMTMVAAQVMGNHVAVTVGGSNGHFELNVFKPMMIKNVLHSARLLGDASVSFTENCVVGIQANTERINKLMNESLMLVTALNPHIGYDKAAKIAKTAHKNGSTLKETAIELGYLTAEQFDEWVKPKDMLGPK
NTMT1 inhibitor: blocks human N-terminal methyltransferase 1 activity. 2.5% of 59,000 active. Q9BV86. Potency, µM (top dose mostly 114 µM), inactives show at the top dose activity change, negative = inhibition, most hits filed as inhibitors. NTMT1 MTase-Glo SAH luminescence, purified enzyme;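 note: potency is the fitted concentration of half-maximal effect; plate controls were DMSO vehicle for no effect and no enzyme for full effect; nearly all actives have a fitted effect of over 65% in size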
Sfp qHTS opt: inhibits purified B. subtilis Sfp PPTase | shares compounds with NTMT1 inhibitor | 78% of 230 active | Potency, µM (highest dose often 114 µM), for inactives: top-dose activity change, negative = inhibition, hits mostly inhibitors | purified Sfp PPTase enzyme activity, qHTS
HM489 growth: Sfp PPTase inhibitors: growth inhibition of B. subtilis HM489. B. subtilis HM489 (acpS-) growth, BacTiter-Glo, 5 h. 50% of 220 active. shares compounds with NTMT1 inhibitor. Potency, µM (top dose mostly 114 µM), without a hit: top-dose activity change, negative = inhibition, hits mostly inhibitors
Sfp gel opt: inhibitors of Bacillus subtilis Sfp PPTase, gel-based followup; Potency, µM (series often up to 250 µM), for inactives: top-dose activity change, negative = inhibition, hits mostly inhibitors; shares compounds with NTMT1 inhibitor; purified Sfp PPTase, gel-based product detection; AID 540355; 54% of 220 active
Sfp inh gel: inhibits B. subtilis Sfp PPTase in gel-based assay. purified Sfp PPTase, gel-based product detection. Potency, µM (doses to about 250 µM), for the others: at the top dose activity change, negative = inhibition, hits mostly inhibitors. shares compounds with NTMT1 inhibitor. AID 602362. 90% of 45 active
Sfp inh SAR2: inhibits B. subtilis Sfp PPTase in second SAR round; shares compounds with NTMT1 inhibitor; Potency, µM (series often up to 57.1 µM), for inactives: at the top dose activity change, negative = inhibition, usual class: inhibitors; purified Sfp enzyme, PPTase activity, qHTS; 87% of 230 active
hGST ctr: counter-screen for Sfp PPTase inhibitors: hGST A1-1 inhibition; shares compounds with NTMT1 inhibitor; hGST A1-1 enzyme activity counter-screen, qHTS; Potency, µM (series often up to 114 µM), without a hit: at the top dose activity change, negative = inhibition, hits mostly inhibitors; 55 tested, under 10 active
HSD17B4 counter: counter-screen for HPGD inhibitors: human HSD17B4 inhibition | Potency, µM (highest dose often 57.1 µM), inactives show at the top dose activity change, negative = inhibition, hits mostly inhibitors | purified HSD17B4, estradiol/NAD+, NADH fluorescence | shares compounds with NTMT1 inhibitor | AID 743187 | 10% of 230 active
ALDH1A1 inh: counter-screen for HPGD inhibitors: human ALDH1A1 inhibition | shares compounds with NTMT1 inhibitor | recombinant ALDH1A1, NADH fluorescence, propionaldehyde/NAD+ | Potency, µM (series often up to 57.1 µM), without a hit: at the top dose activity change, negative = inhibition, hits mostly inhibitors | 93% of 230 active
NNMT inh: blocks human NNMT methyltransferase | shares compounds with NTMT1 inhibitor | NNMT MTase-Glo luminescence, SAH detection | Potency, µM (series often up to 57.1 µM), for the others: at the top dose activity, negative = inhibition, hits mostly inhibitors | 10% of 120 active
* = called active by the depositor; i = inactive; ? = inconclusive; / = not tested or not shown; [ ] = remark or other dose. Calls come from the whole dose curve; as a rule, active = well fitted curve in the direction sought with a large enough effect; inconclusive = small, poorly fitted or top-dose-only effect, or another doubt; inactive = no such curve, though single readings can be large; an effect the other way counts as inactive or inconclusive.

SMILES	p53null 32C tox	p53null 39C tox	SKOV3 invasion	FH mod	NTMT1 inhibitor	Sfp qHTS opt	HM489 growth	Sfp gel opt	Sfp inh SAR2	HSD17B4 counter	ALDH1A1 inh	others
CCC(=O)N1c2ccccc2CC1C(=O)NCCN1CCN(c2ccccc2F)CC1 (centres undefined)	-5%	-11%	i	-2%	15%	/	/	/	/	/	/
O=C(NC1CCCc2c1cnn2-c1ccc(F)cc1F)C1CC1 (centres undefined)	/	/	/	/	5%	/	/	/	/	/	/
CC(C)CN(CC(=O)N(CCCN1CCCC1=O)CC(N)=O)C(=O)CNCCc1ccccc1F	/	/	/	13%	15%	/	/	/	/	/	/
Cc1ccnc(NC(=S)N2CCC(Nc3cccc(C(F)(F)F)c3)CC2)c1	/	/	/	/	-17%	1.9µM*	12µM*	0.4µM*	1µM*	2%	4.8µM*
COc1cc(Nc2c(C#N)cnc3cc(OCCCN4CCN(C)CC4)c(OC)cc23)c(Cl)cc1Cl	/	/	7%	-17%	7.9µM*	/	/	/	/	/	/	NNMT inh=20µM*
Cc1ccc(C)c(NC(=O)CN(CCc2ccccc2)S(=O)(=O)c2ccccc2)c1	8%	-20%	3%	?	6%	/	/	/	/	/	/
Cc1cc(C)nc(NC(=S)N2CCN(c3ccc(N4CCCC4)nn3)CC2)c1	/	/	/	/	?	?	?	13µM*	5.8µM*	27µM*	19µM*
OC(CNCCc1c[nH]c2ccccc12)Cn1c2ccccc2c2ccccc21 (centres undefined)	/	/	/	-12%	?	/	/	/	/	/	/
COc1cccc(C(=O)NCCc2nc3ccccc3n2CCOc2ccc(C)cc2)c1	/	/	/	/	11%	/	/	/	/	/	/
CC(Nc1ccc([S+](=O)([O-])Nc2nccs2)cc1)c1ccccc1 (centres undefined)	/	/	/	/	6%	/	/	/	/	/	/
FC(F)(F)c1cccc(N2CCN(C(=S)Nc3cc4ccccc4cn3)CC2)c1	/	/	/	/	/	47µM*	-1%	16µM*	13µM*	24µM*	15µM*
Cc1cc(C)nc(NC(=S)N2CCN(c3ncccc3Cl)CC2)c1	/	/	/	/	?	3.7µM*	-17%	?	2µM*	-17%	19µM*
Cc1cc(NS(=O)(=O)c2ccc(NC(=O)Cc3ccc(Cl)c(C(F)(F)F)c3)cc2)no1	/	/	/	/	25%	/	/	/	/	/	/
CC(=O)C1CCC2(C)C3=C(CCC12C)C1(C)CCC(=O)C(C)(C)C1CC3 (centres undefined)	/	/	/	-4%[53.3 µM]	6%[29.8 µM]	/	/	/	/	/	/
CC1NC(=O)CCCNC(=O)C(Cc2c[nH]c3ccccc23)NC(=O)C(C)NC(=O)C(C(C)C)NC(=O)C(C(C)c2ccccc2)NC(=O)C(C(C)C)NC1=O (centres undefined)	/	/	/	7%[20.6 µM]	7%[12.6 µM]	/	/	/	/	/	/
Nc1[nH]nc2nnc(-c3c(-c4ccccc4)nn4ccccc34)cc12	/	/	16%	2%	8.9µM*	/	/	/	/	/	/	NNMT inh=11µM*
C=C(C)[C@@H]1CCC2=CC(=O)C[C@@H](C)[C@]2(C)C1	/	/	/	4%[162 µM]	4%[228 µM]	/	/	/	/	/	/
Cc1cc(C)nc(NC(=S)N2CCN(c3noc4ccccc34)CC2)c1	/	/	/	/	?	3.3µM*	?	-67%	2.9µM*	-18%	17µM*
Cc1ccc(-c2ccc3ncc4c(c3n2)n(C2CCN(C(=O)[C@H](C)O)CC2)c(=O)n4C)cn1	/	/	/	-4%	16µM*	/	/	/	/	/	/	NNMT inh=?
N#Cc1ccc2ncnc(NCCc3ccccc3)c2c1	/	/	/	-1%	4%[57.5 µM]	/	/	/	/	/	/
C/C=C1/[C@H](O[C@@H]2O[C@H](CO)[C@@H](O)[C@H](O)[C@H]2O)OC=C(C(=O)OC)[C@H]1CC(=O)O[C@@H]1O[C@H](CO)[C@@H](O)[C@H](O)[C@H]1O	/	/	/	5%[20.6 µM]	3%[12.6 µM]	/	/	/	/	/	/
N[C@@H](Cc1ccc(O[S+](=O)([O-])c2cccc3cnccc23)cc1)C(=O)N1CCN(c2ccccc2)CC1	/	/	/	/	0%[57.5 µM]	/	/	/	/	/	/

From PubChem
